Results filed as inconclusive are left out. Unmarked numbers belong to inactive results. The source made the active and inactive calls. The call rests on the fitted dose curve; in most records, active means well fitted inhibition curve with a large enough effect in the repeat runs; inconclusive means weak or mixed curves; inactive means no such curve, though single readings can be large or run the other way.
On the % scale 0 is the no-effect control and ±100 the full control effect.

The target in this experiment is Estrogen receptor (Homo sapiens) (UniProt P03372). In words: qHTS assay to identify small molecule antagonists of the estrogen receptor alpha (ER-alpha) signaling pathway using the BG1 cell line in the presence of 0.1 nM 17-beta-estradiol (AID 1259244). Further: nearly all actives have a fitted effect of over 50% in size. The following applies: VM7Luc4E2 (BG1) ERE-luciferase, antagonist mode, 0.1 nM E2, 22 h; series mostly up to 92.4 µM. An excerpt: National Center for Advancing Translational Sciences [NCATS]
Estrogen receptor (Homo sapiens), sequence (P03372 whole entry, looked up): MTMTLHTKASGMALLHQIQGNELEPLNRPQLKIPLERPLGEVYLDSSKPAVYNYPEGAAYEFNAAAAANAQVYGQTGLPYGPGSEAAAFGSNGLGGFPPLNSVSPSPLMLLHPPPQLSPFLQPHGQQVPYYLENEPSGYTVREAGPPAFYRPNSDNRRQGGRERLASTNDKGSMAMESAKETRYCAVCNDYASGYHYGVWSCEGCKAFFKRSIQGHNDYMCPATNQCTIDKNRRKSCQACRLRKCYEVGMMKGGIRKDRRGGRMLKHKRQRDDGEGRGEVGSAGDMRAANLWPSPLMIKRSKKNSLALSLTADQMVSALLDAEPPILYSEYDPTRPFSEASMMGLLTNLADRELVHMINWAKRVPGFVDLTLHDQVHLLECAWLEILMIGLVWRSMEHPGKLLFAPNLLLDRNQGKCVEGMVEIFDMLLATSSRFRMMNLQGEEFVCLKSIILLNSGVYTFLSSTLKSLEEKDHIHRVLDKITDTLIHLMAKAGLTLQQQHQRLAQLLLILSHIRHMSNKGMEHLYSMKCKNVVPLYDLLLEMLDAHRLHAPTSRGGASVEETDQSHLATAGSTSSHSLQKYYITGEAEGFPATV
NIH Chemical Genomics Center [NCGC]
U.S. Environmental Protection Agency [EPA]
National Institutes of Environmental Health Sciences [NIEHS]
National Toxicology Program [NTP]
U.S. Food and Drug Administration [FDA]
Estrogen receptor (ER), a member of the nuclear hormone receptor plays an important role in development, metabolic homeostasis and reproduction. Two subtypes of ER, ER-alpha and ER-beta, have similar expression patterns with some uniqueness in both types. Endocrine disrupting chemicals (EDCs) and their interactions with steroid hormone receptors like ER causes disruption of normal endocrine function. Therefore, it is important to understand the effect of environmental chemicals in ER signaling pathway. For identifying ER antagonists, VM7Luc4E2 cell line was used to screen against Tox21 compound libraries.
VM7Luc4E2 cell line (provided by Denison MS, University of California) endogenously express full-length ER-alpha and is stably transfected with a plasmid containing four estrogen responsive elements (ERE) upstream of a luciferase reporter gene. The current screening for identification of ER-alpha inhibitors against Tox21 compound libraries used lower concentration (0.1 nM) of 17beta-Estradiol as a stimulator.
Tox21 Assay Protocol Summary:
VM7Luc4E2 cells were cultured in phenol red free assay medium containing 10% charcoal stripped FBS for 5 days prior to the assay. The cells were dispensed at 4,000 cells/well in 4 uL of assay medium into white wall/solid-bottom 1536-well plates (Corning Life Sciences, Corning, NY) using a Multidrop Combi (ThermoFisher Scientific, Waltham, MA) dispenser. After the assay plates were incubated at 37C and 5% CO2 for 24 hr, 23 nL of compounds dissolved in DMSO, positive controls or DMSO only was transferred to the assay plates by a Pintool station (Kalypsys, San Diego, CA). The transfer of compounds was followed by the addition of 1 uL of 0.1 nM (final concentration) agonist (17beta-Estradiol)/assay medium using a Flying Reagent Dispenser (FRD, Aurora Discovery, San Diego, CA). The plates were incubated at 37C and 5% CO2 for 22 hr. For luciferase reporter gene assay, 4 uL of ONE-Glo reagent (Promega Corporation, Madison, WI) was added to each well using the FRD and after 30 min incubation at room temperature luminescence intensity was measured using ViewLux plate reader (PerkinElmer, Shelton, CT).
(In general: In qHTS, concentration-response curves come from the screen itself.)
Take `OCc1ccccn1`: the result was inactive.
For `CCCCCCCCCCCCCCCCCCOCC(O)CO` (stereo not given), the outcome was inactive.
On the same count and under the same terms, as for `CCO[Si](C)(OCC)OCC`, the entry is “inactive”; as for `C1COCCO1`, “inactive”; as for `CC12CCC(CC1=O)C2(C)C` (stereo not given), “inactive”.
Same read-out and setting: the value for `CCCCCCCCCCCl` was “inactive”; that for `O=C(O)c1ccc[n+]([O-])c1` was “inactive”.
The same measure, in the same setting: as for `CNC(=O)c1c(I)c(NC(=O)CCCCC(=O)Nc2c(I)c(C(=O)O)c(I)c(C(=O)NC)c2I)c(I)c(C(=O)O)c1I`, the entry is “inactive”.
For the compound `C=CCOCC(O)CS(=O)(=O)O` (stereo not given), the outcome was inactive.
Still for that read-out and setting: as for `CC(=O)N[C@@H](CCC(N)=O)C(=O)O`, the entry is “inactive”; as for `CCCCN(CCO)CCO`, “inactive”.
Consider `O=c1[nH]c(=O)n([C@H]2O[C@H](CO)[C@@H](O)[C@@H]2O)cc1/C=C\Br`, for which the result was inactive.
On the same count and under the same terms, as for `CC1=CCC2C(C1)C2(C)C` (stereo not given), the entry is “inactive”.
Same read-out and setting: as for `CC(C)c1cccc(C(C)C)c1N`, the entry is “inactive”.
In the case of `CCCC(=O)O[C@]1(C(=O)CCl)[C@@H](C)C[C@H]2[C@@H]3CCC4=CC(=O)C=C[C@]4(C)[C@@]3(F)C(=O)C[C@@]21C`, the result was inactive.
As for `C1CCCCCCCCCCC1`, the activity change, negative = inhibition is -1.81% [at 19 µM].
As for `O=C(O)CCNC(=O)c1ccc(N=Nc2ccc(O)c(C(=O)O)c2)cc1`, the outcome was inactive.
Still for that read-out and setting: as for `CC/C=C\C#N`, the entry is “inactive”; as for `CCCCCCCCN(C)CCCCCCCC`, “inactive”.
The same measure, in the same setting: as for `CCCCCN(CCCCC)C(=O)C(CCC(=O)O)NC(=O)c1ccc(Cl)c(Cl)c1` (stereo not given), the entry is “inactive”; as for `Nc1nc(F)nc2c1ncn2[C@@H]1O[C@H](CO)[C@@H](O)[C@@H]1O`, “inactive”; as for `CCCCCCOC(=O)c1ccccc1O`, “inactive”.
As for `CCCCCCCCCCCCCCCCCC(=O)OCCCCCCCCCCCCCC(C)C`, the outcome was inactive.
The same measure, in the same setting: as for `Oc1ccc2c(c1)OC[C@@H](N1CCC(O)(c3ccc(F)cc3)CC1)[C@H]2O`, the entry is “inactive”.
As to `NC(=O)c1c(Cl)cccc1Cl`, the result was inactive.
Still for that read-out and setting: as for `O=C(O)c1ccccc1-c1ccc(C(F)(F)F)cc1`, the entry is “inactive”; as for `Fc1ccccc1-c1ccccc1`, “inactive”; as for `COC(=O)[C@H]1[C@H]2C[C@@H]3c4[nH]c5cc(OC)ccc5c4CCN3C[C@H]2C[C@@H](OC(=O)COc2ccc(OC)cc2)[C@@H]1OC`, “inactive”.
On to `CCn1cc(C(=O)O)c(=O)c2cc(F)c(N3CCN(C)CC3)cc21`, for which the activity change, negative = inhibition was 6.79% [at 19 µM].
Regarding `OCCN1C[C@H](O)[C@@H](O)[C@H](O)[C@H]1CO`, the result was inactive.
On the same count and under the same terms, the value for `C(=C(c1ccccc1)c1ccccc1)c1ccccc1` was “inactive”; that for `C=C(C)C(=O)NCCC[N+](C)(C)C` was “inactive”; that for `COc1nc(C)nc(N)n1` was “inactive”.
Same read-out and setting: the value for `CCOC(=O)Cn1c(=O)sc2cccc(Cl)c21` was “inactive”.
Still for that read-out and setting: as for `O=C(O)c1ccccc1S`, the entry is “inactive”; as for `CCC(C(=O)NC(N)=O)c1ccccc1` (stereo not given), “inactive”.
`CC(C)[N+](C)(C)CC(O)COc1cccc2ccccc12` (stereo not given): the outcome was inactive.
Same read-out and setting: the value for `O=C(O)Cc1cc(I)c(Oc2cc(I)c(O)c(I)c2)c(I)c1` was “inactive”; that for `CN(C)C(=O)Nc1ccccc1` was “inactive”; that for `CC(=O)CCc1ccc(O)cc1` was “inactive”.

The record behind these values is PubChem BioAssay (Tox21).
